# How the values were obtained:
# Assay in all cases: DAPPL (digital affinity profiling via proximity ligation, sequencing); 10 mM Tris-HCl pH 7.5, 50 mM NaCl, 1 mM DTT, 4% glycerol, room temperature, 30 min; GST-TFs on glutathione beads, 16-mer random dsDNA library, 0.1% formaldehyde crosslink after washing; high values mean tight binding
# Conditions in all cases: protein: recombinant; tags: N-terminal GST; dsDNA, one strand shown
# [1] = biological target: T1, ERG (Homo sapiens, UniProt P11308 1-479)
# T1 sequence: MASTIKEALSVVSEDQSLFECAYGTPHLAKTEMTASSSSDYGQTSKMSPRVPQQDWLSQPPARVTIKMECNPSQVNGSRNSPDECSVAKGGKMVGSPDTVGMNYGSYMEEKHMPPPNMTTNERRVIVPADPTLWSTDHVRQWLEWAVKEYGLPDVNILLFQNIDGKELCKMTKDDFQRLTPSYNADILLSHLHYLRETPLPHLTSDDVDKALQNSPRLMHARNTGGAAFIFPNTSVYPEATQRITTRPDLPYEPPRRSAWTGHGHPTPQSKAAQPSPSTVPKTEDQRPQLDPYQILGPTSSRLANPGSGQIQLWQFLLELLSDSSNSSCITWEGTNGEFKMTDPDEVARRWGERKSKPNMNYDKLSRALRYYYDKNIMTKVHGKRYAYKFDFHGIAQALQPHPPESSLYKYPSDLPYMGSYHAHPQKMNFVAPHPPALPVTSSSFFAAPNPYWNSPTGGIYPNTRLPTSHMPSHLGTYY
# In short: (§1)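 Sequencing on an Illumina NextSeq500 followed washing, crosslinking with 0.1% formaldehyde, proximity ligation (BsaI/T4 ligase, 1 h, 37 °C) and PCR amplification of pools that had been incubated for 30 min at room temperature with 200 nmole of a random double-stranded 16-mer DNA library in Tris/NaCl/DTT/glycerol buffer. Each pool held DNA-barcoded human transcription factors, expressed in yeast as GST fusions and captured on glutathione beads, plus a tag-only sample. Binding signal is a hexamer's read frequency for a factor divided by its frequency in the tag-only sample.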
# [2] = biological target: ELF1 (Homo sapiens, UniProt P32519 1-619)
# In short: as §1
# [3] = biological target: T2, EHF (Homo sapiens, UniProt Q9NZC4 1-300)
# T2 sequence: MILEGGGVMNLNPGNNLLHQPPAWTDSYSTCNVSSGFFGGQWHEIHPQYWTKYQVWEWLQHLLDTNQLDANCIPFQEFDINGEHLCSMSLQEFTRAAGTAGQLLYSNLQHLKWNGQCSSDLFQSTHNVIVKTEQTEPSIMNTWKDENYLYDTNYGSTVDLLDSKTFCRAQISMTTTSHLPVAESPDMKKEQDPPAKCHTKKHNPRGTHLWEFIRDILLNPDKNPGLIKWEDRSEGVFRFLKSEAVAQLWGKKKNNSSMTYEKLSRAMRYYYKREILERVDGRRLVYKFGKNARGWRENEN
# In short: as §1
# [4] = biological target: SPIB (Homo sapiens, UniProt Q01892 1-262)
# In short: as §1
# [5] = biological target: T3, FEV (Homo sapiens, UniProt Q99581 1-238)
# T3 sequence: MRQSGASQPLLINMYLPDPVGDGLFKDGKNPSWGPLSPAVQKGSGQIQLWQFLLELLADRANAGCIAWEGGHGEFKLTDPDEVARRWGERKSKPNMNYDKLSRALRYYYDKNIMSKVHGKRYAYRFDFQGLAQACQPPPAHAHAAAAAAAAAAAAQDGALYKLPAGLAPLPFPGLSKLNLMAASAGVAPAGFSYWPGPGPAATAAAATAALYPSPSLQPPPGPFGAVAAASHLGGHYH
# In short: as §1
# [6] = biological target: ETV5 (Homo sapiens, UniProt P41161 1-510)
# In short: as §1
# [7] = biological target: T4, ELK4 (Homo sapiens, UniProt P28324-2 1-405)
# T4 sequence: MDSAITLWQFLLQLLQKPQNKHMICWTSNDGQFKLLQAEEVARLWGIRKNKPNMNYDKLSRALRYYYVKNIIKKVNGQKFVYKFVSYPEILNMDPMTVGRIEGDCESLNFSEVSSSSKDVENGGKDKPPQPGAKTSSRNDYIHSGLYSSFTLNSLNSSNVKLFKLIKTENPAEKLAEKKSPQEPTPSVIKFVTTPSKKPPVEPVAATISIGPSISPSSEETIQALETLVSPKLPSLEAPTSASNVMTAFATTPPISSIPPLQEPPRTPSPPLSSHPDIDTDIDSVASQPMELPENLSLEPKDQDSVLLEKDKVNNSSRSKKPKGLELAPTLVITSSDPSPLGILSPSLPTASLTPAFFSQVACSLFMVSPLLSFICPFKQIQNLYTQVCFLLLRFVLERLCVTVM
# In short: as §1
# [8] = biological target: T5, ETV2 (Homo sapiens, UniProt O00321 1-342)
# T5 sequence: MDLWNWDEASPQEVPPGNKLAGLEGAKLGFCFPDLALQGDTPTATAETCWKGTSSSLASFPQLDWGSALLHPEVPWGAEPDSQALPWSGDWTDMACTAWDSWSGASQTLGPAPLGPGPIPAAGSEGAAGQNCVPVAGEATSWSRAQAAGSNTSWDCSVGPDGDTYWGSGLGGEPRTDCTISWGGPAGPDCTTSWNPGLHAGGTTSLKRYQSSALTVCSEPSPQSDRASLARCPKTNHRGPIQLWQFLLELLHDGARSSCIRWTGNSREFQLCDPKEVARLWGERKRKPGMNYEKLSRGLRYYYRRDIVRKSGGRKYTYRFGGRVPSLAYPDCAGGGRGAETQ
# In short: as §1
# [9] = biological target: T6, ELF3 (Homo sapiens, UniProt P78545 1-371)
# T6 sequence: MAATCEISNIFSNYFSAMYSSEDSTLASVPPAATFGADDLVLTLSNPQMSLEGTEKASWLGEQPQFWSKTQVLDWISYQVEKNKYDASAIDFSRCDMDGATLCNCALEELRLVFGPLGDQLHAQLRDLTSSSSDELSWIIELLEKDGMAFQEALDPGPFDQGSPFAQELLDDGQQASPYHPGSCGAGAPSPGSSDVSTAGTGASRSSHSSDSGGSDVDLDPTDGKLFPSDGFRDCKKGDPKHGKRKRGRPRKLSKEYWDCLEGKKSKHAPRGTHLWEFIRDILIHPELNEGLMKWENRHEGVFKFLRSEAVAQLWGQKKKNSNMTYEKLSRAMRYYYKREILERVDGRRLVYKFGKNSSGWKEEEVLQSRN
# In short: as §1
# [10] = biological target: T7, ERF (Homo sapiens, UniProt P50548 1-548)
# T7 sequence: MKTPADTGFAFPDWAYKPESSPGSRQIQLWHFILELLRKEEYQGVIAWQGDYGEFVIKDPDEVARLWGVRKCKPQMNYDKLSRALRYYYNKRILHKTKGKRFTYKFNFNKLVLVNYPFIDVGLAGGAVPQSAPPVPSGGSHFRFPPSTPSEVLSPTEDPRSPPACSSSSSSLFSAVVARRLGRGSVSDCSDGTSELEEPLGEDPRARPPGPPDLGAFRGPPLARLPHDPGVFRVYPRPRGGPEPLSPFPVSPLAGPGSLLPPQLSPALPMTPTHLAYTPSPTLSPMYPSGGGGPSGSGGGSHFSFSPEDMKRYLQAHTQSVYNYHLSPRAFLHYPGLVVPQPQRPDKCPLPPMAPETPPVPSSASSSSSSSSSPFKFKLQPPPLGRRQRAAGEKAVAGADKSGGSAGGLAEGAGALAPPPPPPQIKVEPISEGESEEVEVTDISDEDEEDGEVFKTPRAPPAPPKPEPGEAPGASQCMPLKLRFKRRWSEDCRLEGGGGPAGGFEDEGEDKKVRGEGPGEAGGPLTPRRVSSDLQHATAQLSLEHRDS
# In short: as §1
# [11] = biological target: T8, ETV3L (Homo sapiens, UniProt Q6ZN32 1-361)
# T8 sequence: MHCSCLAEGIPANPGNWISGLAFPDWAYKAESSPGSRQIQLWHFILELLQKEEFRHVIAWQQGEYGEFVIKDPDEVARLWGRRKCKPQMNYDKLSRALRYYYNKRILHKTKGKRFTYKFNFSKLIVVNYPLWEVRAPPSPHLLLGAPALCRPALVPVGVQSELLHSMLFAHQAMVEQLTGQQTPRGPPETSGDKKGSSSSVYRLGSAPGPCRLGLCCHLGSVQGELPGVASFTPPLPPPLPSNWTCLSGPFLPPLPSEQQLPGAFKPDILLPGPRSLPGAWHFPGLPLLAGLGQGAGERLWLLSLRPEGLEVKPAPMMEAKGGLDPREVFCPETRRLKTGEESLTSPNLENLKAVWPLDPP
# In short: as §1
# [12] = biological target: T9, ETS2 (Homo sapiens, UniProt P15036 1-469)
# T9 sequence: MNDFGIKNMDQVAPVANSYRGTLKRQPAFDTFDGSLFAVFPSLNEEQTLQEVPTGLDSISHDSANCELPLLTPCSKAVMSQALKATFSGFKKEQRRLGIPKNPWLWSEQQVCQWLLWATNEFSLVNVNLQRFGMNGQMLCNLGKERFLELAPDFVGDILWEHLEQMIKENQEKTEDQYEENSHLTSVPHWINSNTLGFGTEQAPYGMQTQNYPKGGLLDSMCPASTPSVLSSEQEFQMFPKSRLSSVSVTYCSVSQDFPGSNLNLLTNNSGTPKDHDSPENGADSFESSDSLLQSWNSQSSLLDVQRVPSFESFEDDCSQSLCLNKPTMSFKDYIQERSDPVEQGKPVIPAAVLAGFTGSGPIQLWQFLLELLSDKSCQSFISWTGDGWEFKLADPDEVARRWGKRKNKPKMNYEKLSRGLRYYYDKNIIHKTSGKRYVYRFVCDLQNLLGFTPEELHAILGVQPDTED
# In short: as §1
# [13] = biological target: T10, SPDEF (Homo sapiens, UniProt O95238 1-335)
# T10 sequence: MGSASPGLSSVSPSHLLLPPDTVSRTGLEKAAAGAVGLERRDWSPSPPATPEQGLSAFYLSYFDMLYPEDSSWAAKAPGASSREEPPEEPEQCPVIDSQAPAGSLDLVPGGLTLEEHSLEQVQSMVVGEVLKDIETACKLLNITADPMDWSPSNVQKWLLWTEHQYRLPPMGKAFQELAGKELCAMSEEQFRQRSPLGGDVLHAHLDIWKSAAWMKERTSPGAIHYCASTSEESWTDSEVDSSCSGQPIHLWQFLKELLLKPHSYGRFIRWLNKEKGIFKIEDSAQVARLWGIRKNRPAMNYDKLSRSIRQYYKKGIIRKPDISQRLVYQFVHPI
# In short: as §1
# [14] = biological target: T11, ETV7 (Homo sapiens, UniProt Q9Y603 1-341)
# T11 sequence: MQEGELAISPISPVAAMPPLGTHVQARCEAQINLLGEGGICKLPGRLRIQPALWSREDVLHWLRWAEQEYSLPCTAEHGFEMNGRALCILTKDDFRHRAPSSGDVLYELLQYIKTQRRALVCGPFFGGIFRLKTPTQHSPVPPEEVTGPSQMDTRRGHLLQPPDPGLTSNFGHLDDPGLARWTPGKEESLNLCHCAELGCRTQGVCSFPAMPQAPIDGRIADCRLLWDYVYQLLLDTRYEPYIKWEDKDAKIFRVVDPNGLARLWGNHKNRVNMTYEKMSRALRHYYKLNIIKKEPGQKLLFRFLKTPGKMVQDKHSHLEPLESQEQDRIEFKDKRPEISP
# In short: as §1
# [15] = biological target: T12, ETV3 (Homo sapiens, UniProt P41162-2 1-143)
# T12 sequence: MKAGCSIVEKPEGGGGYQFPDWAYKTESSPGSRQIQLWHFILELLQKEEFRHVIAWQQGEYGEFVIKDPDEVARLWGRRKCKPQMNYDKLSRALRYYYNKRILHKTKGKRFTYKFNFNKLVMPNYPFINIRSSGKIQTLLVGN
# In short: as §1
# [16] = biological target: ETV6 (Homo sapiens, UniProt P41212 1-452)
# In short: as §1
# ELF1, sequence (P32519 whole entry): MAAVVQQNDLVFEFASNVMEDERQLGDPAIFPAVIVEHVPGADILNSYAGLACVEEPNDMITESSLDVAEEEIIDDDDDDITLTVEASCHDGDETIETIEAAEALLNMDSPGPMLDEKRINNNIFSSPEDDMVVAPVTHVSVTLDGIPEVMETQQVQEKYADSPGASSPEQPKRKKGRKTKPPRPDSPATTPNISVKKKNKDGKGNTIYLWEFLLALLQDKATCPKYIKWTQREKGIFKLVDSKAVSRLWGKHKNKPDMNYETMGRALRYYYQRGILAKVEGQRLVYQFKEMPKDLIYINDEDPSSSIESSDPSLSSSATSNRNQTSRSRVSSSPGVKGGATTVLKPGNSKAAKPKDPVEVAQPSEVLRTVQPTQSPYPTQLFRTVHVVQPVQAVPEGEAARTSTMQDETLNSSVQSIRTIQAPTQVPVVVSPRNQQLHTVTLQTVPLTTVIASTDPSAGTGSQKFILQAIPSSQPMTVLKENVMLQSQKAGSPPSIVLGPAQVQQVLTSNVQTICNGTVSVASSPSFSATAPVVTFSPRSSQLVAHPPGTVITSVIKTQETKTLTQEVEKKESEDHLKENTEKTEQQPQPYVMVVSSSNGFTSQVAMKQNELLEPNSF
# ETV6, sequence (P41212 whole entry): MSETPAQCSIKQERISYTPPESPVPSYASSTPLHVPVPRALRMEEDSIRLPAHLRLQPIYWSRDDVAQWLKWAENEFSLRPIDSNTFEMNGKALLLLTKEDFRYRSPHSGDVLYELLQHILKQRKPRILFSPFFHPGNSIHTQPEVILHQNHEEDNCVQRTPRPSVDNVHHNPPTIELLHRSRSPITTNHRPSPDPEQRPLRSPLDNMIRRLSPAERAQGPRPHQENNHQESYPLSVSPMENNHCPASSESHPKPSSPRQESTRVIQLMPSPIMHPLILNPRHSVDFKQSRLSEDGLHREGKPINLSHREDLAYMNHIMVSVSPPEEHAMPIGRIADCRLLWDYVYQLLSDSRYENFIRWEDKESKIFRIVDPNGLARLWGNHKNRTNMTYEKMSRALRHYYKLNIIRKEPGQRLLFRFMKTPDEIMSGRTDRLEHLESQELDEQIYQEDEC
# SPIB, sequence (Q01892 whole entry): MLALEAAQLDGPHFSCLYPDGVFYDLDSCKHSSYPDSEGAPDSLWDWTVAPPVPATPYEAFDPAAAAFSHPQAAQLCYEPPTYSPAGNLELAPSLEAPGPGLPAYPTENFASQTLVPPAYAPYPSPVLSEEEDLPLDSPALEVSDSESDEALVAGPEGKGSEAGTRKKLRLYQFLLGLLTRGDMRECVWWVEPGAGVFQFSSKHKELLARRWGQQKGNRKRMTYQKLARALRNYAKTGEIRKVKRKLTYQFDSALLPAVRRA
# ETV5, sequence (P41161 whole entry): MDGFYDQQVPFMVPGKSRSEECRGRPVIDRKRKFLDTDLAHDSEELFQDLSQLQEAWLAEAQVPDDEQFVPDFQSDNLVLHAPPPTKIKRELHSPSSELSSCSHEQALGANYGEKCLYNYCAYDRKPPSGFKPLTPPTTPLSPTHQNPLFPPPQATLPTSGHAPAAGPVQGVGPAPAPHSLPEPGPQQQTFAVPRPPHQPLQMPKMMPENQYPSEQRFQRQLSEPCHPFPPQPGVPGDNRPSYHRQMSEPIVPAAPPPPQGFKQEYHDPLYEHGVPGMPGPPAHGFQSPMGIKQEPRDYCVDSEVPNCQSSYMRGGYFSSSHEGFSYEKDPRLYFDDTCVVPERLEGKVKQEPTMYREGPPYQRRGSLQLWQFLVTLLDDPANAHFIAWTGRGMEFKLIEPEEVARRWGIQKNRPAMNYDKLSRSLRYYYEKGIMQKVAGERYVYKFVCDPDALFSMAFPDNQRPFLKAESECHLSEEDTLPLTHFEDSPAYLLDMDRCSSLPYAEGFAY
sequence,measurement,setting,value
TGGCTG,binding signal,[1],"1.04 fold enrichment (6-mer frequency, TF over GST control)"
same,binding signal,[2],"1.06 fold enrichment (6-mer frequency, TF over GST control)"
same,binding signal,[3],"1.23 fold enrichment (6-mer frequency, TF over GST control)"
same,binding signal,[4],"1.01 fold enrichment (6-mer frequency, TF over GST control)"
same,binding signal,[5],"1.04 fold enrichment (6-mer frequency, TF over GST control)"
same,binding signal,[6],"1.08 fold enrichment (6-mer frequency, TF over GST control)"
same,binding signal,[7],"1.24 fold enrichment (6-mer frequency, TF over GST control)"
same,binding signal,[8],"1.26 fold enrichment (6-mer frequency, TF over GST control)"
same,binding signal,[9],"1 fold enrichment (6-mer frequency, TF over GST control)"
same,binding signal,[10],"1.17 fold enrichment (6-mer frequency, TF over GST control)"
same,binding signal,[11],"1.09 fold enrichment (6-mer frequency, TF over GST control)"
same,binding signal,[12],"1.05 fold enrichment (6-mer frequency, TF over GST control)"
same,binding signal,[13],"1.01 fold enrichment (6-mer frequency, TF over GST control)"
same,binding signal,[14],"1.07 fold enrichment (6-mer frequency, TF over GST control)"
same,binding signal,[15],"1 fold enrichment (6-mer frequency, TF over GST control)"
same,binding signal,[16],"1.02 fold enrichment (6-mer frequency, TF over GST control)"
